Where two headings read alike, the source gives them in different places. In all, about 3,300 compounds went through this assay and about 60 (2%) showed an effect of 50% or more. The sample holds strong results, similar compounds and a random draw of the others, so the mix is not that of the screen.

This assay has as its system HCoV-OC43. On the set-up: species or system RD; HTS, protection from HCoV-OC43 induced cell death, luminescent cell viability (CellCounting-Lite 2.0), inhibition rate. The conditions noted are these: 24 h post infection, 1 h compound pre-incubation, 10 µM, inhibitor.

On to `CC1=CCCC(C)(C)[C@H]1/C=C/C(C)=C/C=C/C(C)=C/C=C/C=C(C)/C=C/C=C(C)/C=C/C1=C(C)CCCC1(C)C` [α-Carotene], for which the “OC43 Inhibition rate” value is 19.1%. For the compound `O=c1ccc2nccc3c4ccccc4n1c23` [Canthin-6-one], the “OC43 Inhibition rate” value is given as -0.9%. On the same count and under the same terms, in the case of `O=C(/C=C/c1ccc(O)c(O)c1)O[C@H]1[C@H](O)C[C@](O)(C(=O)O)C[C@H]1OC(=O)/C=C/c1ccc(O)c(O)c1` [3,4-Dicaffeoylquinic acid] it was 6.5%.

On to `C[N+](C)(C)[O-]` [Trimethylamine N-oxide (dihydrate)], for which, under “OC43 Inhibition rate, 24 h”, the “OC43 Inhibition rate” value is recorded as -1.8%. For `CC(C)C[C@H](NC(=O)[C@@H](O)[C@H](N)Cc1ccccc1)C(=O)O` [Bestatin], the “OC43 Inhibition rate” value (OC43 Inhibition rate, 24 h) was 1.8%. On to `COc1cc(O)c(CC=C(C)C)c2c1C(=O)C[C@@H](c1ccc(O)cc1)O2` [(2S)-Isoxanthohumol], for which the “OC43 Inhibition rate” value came out at 48.2%.

As to `CC(C)=CCc1cc2c(cc1O)O[C@H](c1ccc(O)cc1)CC2=O` [Bavachin], the “OC43 Inhibition rate” value came out at 66.9%. The same measure, in the same setting: the result for `CC(C)=CCc1c(O)cc2c(c1O)C(=O)C[C@@H](c1ccc(O)cc1)O2` [(2S)-6-Prenylnaringenin] reads 54.9%; that for `O=C1C[C@@H](c2ccc(O)c(O)c2)Oc2cc(O)cc(O)c21` [Eriodictyol], 0.2%. With `O=C1C[C@@H](c2ccc(O)c(O)c2)Oc2c1ccc(O[C@@H]1O[C@H](CO)[C@@H](O)[C@H](O)[C@H]1O)c2O` [Flavanomarein], the “OC43 Inhibition rate” value was -5.7%. For the compound `COc1cc(O)c(CC=C(C)C)c2c1C(=O)CC(c1ccc(O)cc1)O2` (stereo not drawn) [Isoxanthohumol], the “OC43 Inhibition rate” value came out at 30.2%. Still for that read-out and setting: the result for `COc1cc2c(cc1CC=C(C)C)C(=O)C[C@@H](c1ccc(O)cc1)O2` [Bavachinin] reads 20.3%; that for `CC(C)=CCc1cc([C@@H]2CC(=O)c3ccc(O)c(CC=C(C)C)c3O2)ccc1O` [Glabrol], 55.6%. Same read-out and setting: the result for `O=C1C[C@@H](c2ccc(O)cc2)Oc2cc(O)ccc21` [Liquiritigenin] reads 0.2%; that for `C[C@H](CCC(=O)NCCS(=O)(=O)O)[C@H]1CC[C@H]2[C@@H]3C[C@H](O)[C@@H]4C[C@H](O)CC[C@]4(C)[C@H]3CC[C@]12C` [Taurohyodeoxycholic acid], -1.1%.

`COc1cccc(O)c1C(=O)O` [2-Hydroxy-6-methoxybenzoic acid]: the “OC43 Inhibition rate” value is on record as 0%. On the same count and under the same terms, the result for `CCCCCCC/C=C\C(=O)O` [(Z)-2-Decenoic acid] reads 29.5%. With `CC(C)=CCC1C(=O)C(C(=O)CC(C)C)=C(O)C(O)(CC=C(C)C)C1=O` (stereo not drawn) [Humulone], the “OC43 Inhibition rate” value is -1%.

As for `Oc1ccc(O)c(O)c1` [1,2,4-Trihydroxybenzene], the “OC43 Inhibition rate” value was -0.2%. Regarding `COc1c2c(cc3oc(C)cc(=O)c13)OC(C(C)(C)O[C@@H]1O[C@H](CO)[C@@H](O)[C@H](O)[C@H]1O)C2` (stereo partly drawn) [5-O-Methylvisammioside], the “OC43 Inhibition rate” value is recorded as 0.3%.

Turning to `COc1c(/C=C/C(=O)c2ccc(O)cc2)ccc(O)c1O` [Licochalcone B], the “OC43 Inhibition rate” value came out at 45.6%. For the compound `C=C(C)[C@H](C)c1cc(/C=C/C(=O)c2ccc(O)cc2)c(OC)cc1O` [Licochalcone E], the “OC43 Inhibition rate” value was 55.6%. Consider `COc1cc(O)ccc1/C=C/C(=O)c1ccc(O)cc1` [Echinatin], for which the “OC43 Inhibition rate” value is listed as 46.1%. Same read-out and setting: the result for `O=C1C[C@@H](c2ccc(O[C@@H]3O[C@H](CO)[C@@H](O)[C@H](O)[C@H]3O)cc2)Oc2cc(O[C@@H]3OC[C@](O)(CO)[C@H]3O)ccc21` [Liguiritigenin-7-O-D-apiosyl-4'-O-D-glucoside] reads 1.2%; that for `CCC(O)C(=O)O` (stereo not drawn) [Sodium 2-hydroxybutanoate], -6%. Same read-out and setting: in the case of `C[C@@H]1CC[C@]2(C(=O)O[C@@H]3O[C@H](CO)[C@@H](O)[C@H](O)[C@H]3O)CC[C@]3(C)C(=CC[C@@H]4[C@@]5(C)C[C@@H](O)[C@H](O)C(C)(C)[C@@H]5CC[C@]43C)[C@@H]2[C@]1(C)O` [Rosamultin] it was 1%; in that of `CC(C)=C[C@@H]1CO[C@]23C[C@]4(CO2)[C@H](CC[C@@H]2[C@@]5(C)CC[C@H](O[C@@H]6OC[C@H](O)[C@H](O[C@@H]7O[C@H](COS(=O)(=O)O)[C@@H](O)[C@H](O)[C@H]7O)[C@H]6O[C@@H]6O[C@@H](CO)[C@H](O)[C@H]6O)C(C)(C)[C@@H]5CC[C@]24C)[C@H]3[C@@]1(C)O` [Bacopaside I], 0.8%; in that of `O=C1NCN(c2ccccc2)C12CCN(CCCOc1ccc(F)cc1)CC2` [Spiramide], 69.6%. On the same count and under the same terms, the result for `CC(=O)O[C@]12CCC(C(=O)O)=CC[C@]13CC[C@H]2[C@@](C)(/C=C/C=C(\C)C(=O)O)OC3=O` [Pseudolaric Acid C2] reads 3.3%; that for `Cn1cncc1C[C@H](N)C(=O)O` [3-Methyl-L-histidine], -5.7%. For `CC[C@@H](C)O` [(R)-(-)-2-Butanol], the “OC43 Inhibition rate” value was found to be 0.1%. On to `CC(=O)N[C@@H](CCCCN)C(=O)O` [Acetyl-L-lysine], for which the “OC43 Inhibition rate” value was -0.1%. As to `COc1cc2c(cc1OC)[C@@H](Cc1ccc(O)c(Oc3cc4c(cc3OC)CCN(C)[C@@H]4Cc3ccc(O)cc3)c1)N(C)CC2` [Liensinine (Diperchlorate)], under “OC43 Inhibition rate, 24 h”, the “OC43 Inhibition rate” value is reported as 24.8%. Same read-out and setting: in the case of `COc1cc2c(cc1OC)[C@@H](Cc1ccc(O)c(Oc3cc4c(cc3OC)CCN(C)[C@@H]4Cc3ccc(O)cc3)c1)N(C)CC2` [Liensinine] it was 54.6%; in that of `COc1cc2c(cc1OC)[C@@H](Cc1ccc(O)c(Oc3cc4c(cc3OC)CCN(C)[C@@H]4Cc3ccc(O)cc3)c1)N(C)CC2` [Liensinine (perchlorate)], 0.4%. As to `CCCCCCCC/C=C/CCCCCCCC(=O)O` [Elaidic acid], the “OC43 Inhibition rate” value is reported as -0.4%. As to `O=C(/C=C/c1ccc(O)c(O)c1)O[C@@H]1[C@H](O)C[C@@](O)(C(=O)O)C[C@H]1OC(=O)/C=C/c1ccc(O)c(O)c1` [4,5-Dicaffeoylquinic acid], the “OC43 Inhibition rate” value is -0.7%. Still for that read-out and setting: the result for `C=C1[C@H](OC(=O)/C=C(\C)CC)C[C@@H](C(C)C)[C@@H]2[C@@H]([C@@H](C)OC(C)=O)C(=O)C[C@@H]12` [Tussilagone] reads 60.7%; that for `O=C(/C=C/C=C/c1ccccc1)CCc1ccccc1` [Alnustone], 1.1%; that for `C[C@@H]1O[C@@H](Oc2cc(O)c3c(=O)c(O)c(-c4ccc(O)cc4)oc3c2O)[C@H](O)[C@H](O)[C@H]1O` [Rhodionin], 0.2%. On the same count and under the same terms, the result for `CCCCCCCCCCCCCCCCCCCCCCCCCCCC(=O)O` [Octacosanoic acid] reads -0.6%; that for `C[C@@H]1O[C@H]2O[C@H]3[C@@H](OC[C@H](O)[C@@H]3O)OC(=O)[C@]34CCC(C)(C)C[C@H]3C3=CC[C@@H]5[C@@]6(C)C[C@H](O)[C@H](O[C@@H]7O[C@H](CO)[C@@H](O)[C@H](O)[C@H]7O[C@@H]7OC[C@H](OC(=O)C[C@](C)(O)CC(=O)O[C@@H]1[C@@H](O[C@@H]1OC[C@@H](O)[C@H](O)[C@H]1O)[C@H]2O)[C@H](O)[C@H]7O)[C@@](C)(CO)[C@@H]6CC[C@@]5(C)[C@]3(C)C[C@H]4O` [Tubeimoside II], -2.8%; that for `C[C@@H]1O[C@@H](O[C@H]2[C@H](O[C@H]3CC[C@@]4(C)[C@@H](CC[C@]5(C)[C@@H]4CC=C4[C@@H]6CC(C)(C)CC[C@]6(C(=O)O[C@@H]6O[C@H](CO[C@@H]7O[C@H](CO)[C@@H](O)[C@H](O)[C@H]7O)[C@@H](O)[C@H](O)[C@H]6O)CC[C@]45C)[C@]3(C)CO)OC[C@H](O)[C@@H]2O)[C@H](O)[C@H](O[C@@H]2O[C@H](CO)[C@@H](O)[C@H](O)[C@H]2O)[C@H]1O` [Macranthoidin A], -0.3%. As to `C[C@@H]1O[C@@H](O[C@H]2[C@H](OC(=O)[C@]34CCC(C)(C)C[C@H]3C3=CC[C@@H]5[C@@]6(C)C[C@H](O)[C@@H]7O[C@@H]8O[C@H](CO)[C@@H](O)[C@H](O)[C@H]8O[C@@H]8OC[C@H](O)[C@H](O)[C@H]8OC(=O)C[C@@](C)(O)CC(=O)OC[C@@]7(C)[C@@H]6CC[C@@]5(C)[C@]3(C)CC4)OC[C@H](O)[C@@H]2O)[C@H](O)[C@H](O[C@@H]2OC[C@@H](O)[C@H](O)[C@H]2O)[C@H]1O` [Tubeimoside I], the “OC43 Inhibition rate” value was determined as 57.2%. Still for that read-out and setting: the result for `CC1(C)CC[C@]2(C(=O)O)CC[C@]3(C)C(=CC[C@@H]4[C@@]5(C)CC[C@H](O[C@@H]6O[C@H](C(=O)O)[C@@H](O)[C@H](O[C@@H]7OC[C@@H](O)[C@H](O)[C@H]7O[C@@H]7O[C@H](CO)[C@@H](O)[C@H](O)[C@H]7O)[C@H]6O)C(C)(C)[C@@H]5CC[C@]43C)[C@@H]2C1` [Oleanolic acid-3-O-glucosyl(1-2)xylyl(1-3)glucosiduronic acid] reads -0.1%. Same read-out and setting: the result for `CC(=O)c1ccc2ccccc2c1` [2-Acetonaphthone] reads -1.5%; that for `c1cncnc1` [Pyrimidine], -0.5%; that for `Nc1nc(O)c2[nH]nnc2n1` [8-Azaguanine], 54.4%. For `C/C=C/C=C/C(=O)O` [Potassium sorbate], the “OC43 Inhibition rate” value (OC43 Inhibition rate, 24 h) came out at 1.3%. `C=C1CCC2(C(C)C)CC12` (stereo not drawn) [Sabinene]: the “OC43 Inhibition rate” value was -0.5%. With `C[C@@H](O)CC(=O)O` [(R)-3-Hydroxybutanoic acid], for the setting “OC43 Inhibition rate, 24 h”, the “OC43 Inhibition rate” value is listed as -0.8%. `C[C@H]1[C@H]2CC[C@H]3[C@@H]4CC=C5C[C@@H](N(C)C)CC[C@]5(C)[C@H]4CC[C@]23CN1C` [Conessine]: the “OC43 Inhibition rate” value was determined as 52.4%.

Take `C[C@]12CC[C@H]3[C@@H](CC=C4C[C@@H](O)CC[C@@]43C)[C@@H]1CC[C@@H]2C(=O)CO` [21-Hydroxypregnenolone]: the “OC43 Inhibition rate” value is listed as -0.2%. `CC(=O)[C@H]1CC[C@H]2[C@@H]3CC=C4C[C@@H](O)CC[C@]4(C)[C@H]3CC[C@]12C` [Pregnenolone]: the “OC43 Inhibition rate” value was 1.3%.

Source of the values: PMC12431657, “Discovery and mechanistic insights of dibenzoylmethane as a broad spectrum inhibitor of coronavirus” (PLOS Pathogens, 2025).
